Assay [1] can be described thus: NCI Yeast Anticancer Drug Screen. Data for the rad50 strain (AID 155).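 Also: 0% = growth of vehicle-only cultures of the same strain.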 The settings on record: S. cerevisiae rad50 strain growth inhibition, active compounds read high; at 50.0 µM unless noted. In a few lines: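 Yeast carrying a defined DNA repair defect were exposed to test compounds, and growth was compared with vehicle-treated controls to give percent inhibition.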
Assay [2] can be described thus: NCI Yeast Anticancer Drug Screen. Data for the mec2-1 strain (AID 157). The settings on record: S. cerevisiae mec2-1 strain, active compounds read high; at 50.0 µM unless noted. In a few lines:
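Yeast mec2-1 mutant treated with compound. Readout: growth inhibition vs vehicle controls.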

Assay [3] can be described thus: NCI Yeast Anticancer Drug Screen. Data for the sgs1 mgt1 strain (AID 161).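 Also: 0% = growth of cultures given vehicle only.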 The settings on record: S. cerevisiae sgs1 mgt1 strain, active compounds read high; at 50.0 µM unless noted. In a few lines:
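Read-out: growth inhibition vs vehicle controls. Cells: mutant yeast strain deficient in DNA damage repair.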

The nature of assay [4]: NCI Yeast Anticancer Drug Screen. Data for the cln2 rad14 strain (AID 165).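 Also: 0% = growth equal to vehicle treated cultures.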 The settings on record: S. cerevisiae cln2 rad14 strain, active compounds read high; at 50.0 µM unless noted. An outline of the steps: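 cln2 rad14 yeast strain; compound exposure; growth inhibition read vs vehicle controls.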
Assay [5] can be described thus: NCI Yeast Anticancer Drug Screen. Data for the bub3 strain (AID 167). The following applies: S. cerevisiae bub3 mutant strain, active compounds read high; at 50.0 µM unless noted. In a few lines:
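Compounds were applied to a genetically altered yeast strain carrying a cell-cycle control defect. Growth inhibition was scored against vehicle-treated controls.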

Assay [6] can be described thus: NCI Yeast Anticancer Drug Screen. Data for the mlh1 rad18 strain (AID 175). The following applies: S. cerevisiae mlh1 rad18 strain growth inhibition, active compounds read high; at 50.0 µM unless noted. An outline of the steps: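 Yeast w/ defined DNA-repair lesions; compound exposure; growth vs vehicle controls → % inhibition.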

SMILES strings stand for the structures. This is part of a sample that, as a whole, favours compounds with a hit. Of some 79,000 tested, about 15% had one in any assay. Values without a mark were called inactive. Active and inactive are the calls of the source. Rule as the data show it: active = growth inhibition above about 70%; inactive = the rest.

`O=S=Nc1c(Cl)cc(Cl)cc1Cl`: the growth inhibition in assay [1] is 1.1%; in assay [2], -20.1%; in assay [3] it was 1.55%; in assay [4] it was -18.6%; in assay [5], 11.7%; in assay [6] it was -0.6%.
On to `Cn1cnc2ncnc(Cl)c21`, for which the growth inhibition in assay [1] was 1.85%; in assay [2], -3.45%; in assay [3] it was 9.8%; in assay [4], -19.1%; in assay [5] it was -52.1%; in assay [6], -26.9%.
In the case of `O=C1C2C3ON(c4ccccc43)C2C(=O)N1c1ccccc1` (stereo not given), the growth inhibition in assay [1] is -0.65%; in assay [2], 21%; in assay [3], 15.4%; in assay [4] it was 2.4%; in assay [5] it was 3.6%; in assay [6], -3.55%.
As for `Cc1ccc(NC(=O)ON(C)C)cc1`, the growth inhibition in assay [1] is -1.65%; in assay [2], 11.7%; in assay [3], 8.25%; in assay [4], -81.5%; in assay [5], -18.9%; in assay [6], -24.2%.
As to `C/C=C(/Br)C(=O)O`, the growth inhibition in assay [1] was -11.6%; in assay [2], -6%; in assay [3], -10.2%; in assay [4], -53.5%; in assay [5] it was -5.2%; in assay [6], -12.9%.
As to `SCCNCc1ccccc1`, the growth inhibition is 20.9% in assay [1]; -13.1% in assay [2]; 6.9% in assay [3]; 9.85% in assay [4]; 6.9% in assay [5]; 10.2% in assay [6].
Consider `COc1ccc(/C=N\NC(=O)c2cnccn2)cc1`, for which the growth inhibition in assay [1] is 9.15%; in assay [2], 10.8%; in assay [3], 5.35%; in assay [4], 1.4%; in assay [5] it was 15.7%; in assay [6] it was 11.1%.
On to `CC(=O)OCC1OC(O)C(NC(=O)C(F)(F)F)C(OC(C)=O)C1OC(C)=O` (stereo not given), for which the growth inhibition was 99.6% (active) in assay [1]; 99.8% (active) in assay [2]; 99.7% (active) in assay [3]; 99% (active) in assay [4]; 99.3% (active) in assay [5]; 99.5% (active) in assay [6].
As for `Cc1ccc(NC(=O)N(C)C)c(C)c1`, the growth inhibition was -36.7% in assay [1]; -37% in assay [2]; -4.9% in assay [3]; 12% in assay [4]; 16.4% in assay [5]; -9.75% in assay [6].
Regarding `O=C1OCC/C1=C\c1ccc2c(c1)OCO2`, the growth inhibition in assay [1] was 40.4%; in assay [2], -26.5%; in assay [3], 20%; in assay [4] it was -2.85%; in assay [5] it was -10.2%; in assay [6], -2.4%.
Consider `CCCCCCCCCCCCCCCCCc1c(Cl)c(Cl)c(Cl)c(Cl)c1Cl`, for which the growth inhibition is 47% in assay [1]; -4% in assay [2]; 26.4% in assay [3]; -45.1% in assay [4]; -2.75% in assay [5]; -6.6% in assay [6].
As to `O=C1NCC2(CCN(CCCC3(c4ccc(F)cc4)OCCO3)CC2)N1c1ccccc1`, the growth inhibition in assay [1] was -14.1%; in assay [2] it was -0.05%; in assay [3] it was -1.55%; in assay [4] it was 1.4%; in assay [5], 6.4%; in assay [6], 1.55%.
`COC(=O)C1=C2C3(O)CC4CC5C3CCC(C)N5C24C2CCCC(OC)C2C1OC(=O)c1ccccc1` (stereo not given): the growth inhibition in assay [1] was -2.1%; in assay [2] it was -27.1%; in assay [3], 17.9%; in assay [4], 8.9%; in assay [5], 0.7%; in assay [6], 24.1%.
Take `CON1C(=O)C(c2ccccc2)c2ccccc21` (stereo not given): the growth inhibition in assay [1] is 58%; in assay [2], 22.6%; in assay [3], 47.8%; in assay [4], 3.1%; in assay [5], 10.7%; in assay [6], 6.65%.
With `CCN(CC)CCC(=O)c1ccc(Cl)cc1`, the growth inhibition is 19.6% in assay [1]; 21.4% in assay [2]; 14.1% in assay [3]; 10.3% in assay [4]; 1.05% in assay [5]; 17.4% in assay [6].
For `C=C1C=C2CCC3C(CCC4(C)C(C(C)CCCC(C)C)CCC34)C2(C)CC1` (stereo not given), the growth inhibition was 82.5% (active) in assay [1]; 57.6% in assay [2]; 84.9% (active) in assay [3]; 60.6% in assay [4]; 28.2% in assay [5]; 74.2% (active) in assay [6].
Take `C/C=C(\C)c1cc(=O)c2c(C)cc3c(c2o1)C(OC)(OC(C)=O)c1c(O)c(C2CC(C)(N(C)C)C(OC(C)=O)C(C)O2)cc(C2CC(N(C)C)C(OC(C)=O)C(C)O2)c1C3=O` (stereo not given): the growth inhibition was -23.9% in assay [1]; -28.3% in assay [2]; -30.8% in assay [3]; 0.5% in assay [4]; -21.6% in assay [5]; -4.8% in assay [6].
On to `CCCCC(CCCC)C(=O)O`, for which the growth inhibition was -22.3% in assay [1]; -9.65% in assay [2]; -9.85% in assay [3]; 50% in assay [4]; 10.9% in assay [5]; -9.3% in assay [6].
Turning to `CC(C)N(C(=O)C12C3C4C1C1C2C3C41C(=O)N(C(C)C)C(C)C)C(C)C` (stereo not given), the growth inhibition in assay [1] was -1.85%; in assay [2] it was -9.2%; in assay [3], -12.9%; in assay [4] it was -1%; in assay [5] it was 8.45%; in assay [6], -26.5%.
Turning to `CC1CCC2COC(=O)CCC2(C)C1C` (stereo not given), the growth inhibition in assay [1] is 5.95%; in assay [2], 0.7%; in assay [3], -9.75%; in assay [4], -40.9%; in assay [5] it was -17.4%; in assay [6], -22.9%.

Values taken from PubChem BioAssay (NCI).
